Laboratory results: PubChem BioAssay (NCI)
Compounds without any hit were thinned out: in the full panel of roughly 83,000, 20% have a hit.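 Method: cells in 96-well plates; compound added at one concentration; 48 h incubation; percent growth measured; values under 10 scored active.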 The source made the active and inactive calls.

Columns and labels:
Test in all cases: NCI-60 one-dose screen, 48 h (100 = growth as untreated, 0 = no growth, -100 = all killed)
Conditions in all cases: 10 µM unless noted
K-562 leukemia = tested on: K-562 leukemia
MALME-3M melanoma = tested on: MALME-3M melanoma
MDA-MB-231 breast = tested on: MDA-MB-231 breast
RXF 393 renal = tested on: RXF 393 renal
SF-268 CNS = tested on: SF-268 CNS
SF-295 CNS = tested on: SF-295 CNS
SF-539 CNS = tested on: SF-539 CNS
UACC-257 melanoma = tested on: UACC-257 melanoma
M14 melanoma = tested on: M14 melanoma
HCT-15 colon = tested on: HCT-15 colon
HT29 colon = tested on: HT29 colon
SNB-75 CNS = tested on: SNB-75 CNS
SNB-19 CNS = tested on: SNB-19 CNS
U251 CNS = tested on: U251 CNS
PC-3 prostate = tested on: PC-3 prostate
SK-MEL-5 melanoma = tested on: SK-MEL-5 melanoma
UACC-62 melanoma = tested on: UACC-62 melanoma
SK-MEL-28 melanoma = tested on: SK-MEL-28 melanoma
LOX IMVI melanoma = tested on: LOX IMVI melanoma
SK-MEL-2 melanoma = tested on: SK-MEL-2 melanoma

Measured: growth

CN1C(=O)N(c2ccccc2)C2N=C(N/N=C/c3ccccc3)SC21 (configuration not stated)
inactive: K-562 leukemia 12% | MALME-3M melanoma 47.9% | MDA-MB-231 breast 31.9% | SF-268 CNS 55% | SF-295 CNS 30.5% | UACC-257 melanoma 64% | HCT-15 colon 30.3% | SNB-19 CNS 53% | U251 CNS 15.8% | PC-3 prostate 33% | UACC-62 melanoma 44.4% | SK-MEL-28 melanoma 61.3%
active: RXF 393 renal -2.78% | SF-539 CNS -6.36% | M14 melanoma -18.9% | HT29 colon 3.18% | SNB-75 CNS -13.5% | SK-MEL-5 melanoma 5.76%

Cc1sc2nc(NCc3ccccc3Cl)[nH]c(=O)c2c1C
inactive: K-562 leukemia 54.8% | MALME-3M melanoma 100% | MDA-MB-231 breast 73% | RXF 393 renal 94.3% | SF-268 CNS 87.6% | SF-295 CNS 80.2% | SF-539 CNS 77.7% | UACC-257 melanoma 106% | M14 melanoma 105% | HCT-15 colon 47.3% | HT29 colon 103% | SNB-75 CNS 82.8% | SNB-19 CNS 102% | U251 CNS 72.9% | PC-3 prostate 73.9% | SK-MEL-5 melanoma 72.9% | UACC-62 melanoma 75.8% | LOX IMVI melanoma 68.8% | SK-MEL-28 melanoma 98.6% | SK-MEL-2 melanoma 106%

Cc1cccc2sc(/N=C(\N)C(Br)Br)nc12
inactive: SF-268 CNS 72.4% | SF-295 CNS 29% | UACC-257 melanoma 67.8% | M14 melanoma 32.6% | SNB-19 CNS 46.8% | PC-3 prostate 40.8% | SK-MEL-5 melanoma 51.4% | UACC-62 melanoma 22% | SK-MEL-28 melanoma 38.4%
active: K-562 leukemia 4.43% | MALME-3M melanoma -53.6% | MDA-MB-231 breast 6.18% | RXF 393 renal -22.5% | SF-539 CNS 8.75% | HCT-15 colon -36.5% | HT29 colon -30.4% | SNB-75 CNS 7.62% | U251 CNS 9.02% | LOX IMVI melanoma -86% | SK-MEL-2 melanoma 5.61%

Cn1cc(-c2cc(N)n3nc(-c4cn(C)c5ccc(Cl)cc45)cc3n2)c2cc(Cl)ccc21
active: HT29 colon -16.5% | U251 CNS -4.82%
inactive: K-562 leukemia 26.5% | MALME-3M melanoma 100% | MDA-MB-231 breast 71.1% | RXF 393 renal 121% | SF-268 CNS 78.8% | SF-295 CNS 95.4% | SF-539 CNS 94.2% | UACC-257 melanoma 108% | M14 melanoma 53.4% | HCT-15 colon 32.8% | SNB-75 CNS 83.2% | SNB-19 CNS 99.4% | PC-3 prostate 87.3% | SK-MEL-5 melanoma 104% | UACC-62 melanoma 93.9% | LOX IMVI melanoma 11.3% | SK-MEL-28 melanoma 76.7% | SK-MEL-2 melanoma 121%

O=c1/c(=C\c2ccc(-c3ccccc3)o2)sc2nc(-c3ccccc3)nn12
inactive: K-562 leukemia 102% | MALME-3M melanoma 102% | MDA-MB-231 breast 97.9% | RXF 393 renal 115% | SF-268 CNS 96.8% | SF-295 CNS 105% | SF-539 CNS 105% | UACC-257 melanoma 106% | M14 melanoma 100% | HCT-15 colon 91.8% | HT29 colon 102% | SNB-75 CNS 99.8% | SNB-19 CNS 93.3% | U251 CNS 98.8% | PC-3 prostate 95.7% | SK-MEL-5 melanoma 101% | UACC-62 melanoma 98.7% | SK-MEL-28 melanoma 109% | SK-MEL-2 melanoma 114%

CNC(=O)c1cc(-c2ccc(NC(=O)Nc3ccc(N4CCN(C)CC4)c(C(F)(F)F)c3)cc2)nc2cccnc12
active: K-562 leukemia -56.9% | MALME-3M melanoma -85.5% | MDA-MB-231 breast -78.4% | RXF 393 renal -78.3% | SF-268 CNS -71.3% | SF-295 CNS -94.5% | SF-539 CNS -89.2% | UACC-257 melanoma -94.3% | M14 melanoma -94.2% | HCT-15 colon -79.5% | HT29 colon -89.3% | SNB-75 CNS -83.1% | SNB-19 CNS -79.4% | U251 CNS -94.2% | PC-3 prostate -90.6% | SK-MEL-5 melanoma -96.6% | UACC-62 melanoma -83.8% | LOX IMVI melanoma -92.5% | SK-MEL-28 melanoma -92.2% | SK-MEL-2 melanoma -80.7%

O=C(N/N=C/c1ccc[nH]1)c1[nH]c2ccc(Br)cc2c1-c1ccccc1
active: K-562 leukemia 3.06% | SF-295 CNS 7.67% | HCT-15 colon 9.42% | HT29 colon 6.16% | SK-MEL-5 melanoma -34.3%
inactive: MALME-3M melanoma 45.1% | MDA-MB-231 breast 14% | RXF 393 renal 53.2% | SF-268 CNS 25.3% | SF-539 CNS 14.2% | UACC-257 melanoma 30.3% | M14 melanoma 13.2% | SNB-75 CNS 27.3% | SNB-19 CNS 30.6% | U251 CNS 21.8% | PC-3 prostate 15.2% | UACC-62 melanoma 13.4% | SK-MEL-28 melanoma 61.2%

N#Cc1c(-c2ccc(Cl)cc2)nc(SCc2ccc(F)cc2)nc1N1CCNCC1
active: K-562 leukemia -34.5% | HCT-15 colon 1.29% | HT29 colon -51.8% | U251 CNS -71.5% | LOX IMVI melanoma -59.2%
inactive: MALME-3M melanoma 88.3% | MDA-MB-231 breast 16.2% | RXF 393 renal 58.5% | SF-268 CNS 73.3% | SF-295 CNS 96.8% | SF-539 CNS 75.9% | UACC-257 melanoma 86.4% | M14 melanoma 72.8% | SNB-75 CNS 65.3% | SNB-19 CNS 76.6% | PC-3 prostate 53.8% | SK-MEL-5 melanoma 62.5% | UACC-62 melanoma 95% | SK-MEL-28 melanoma 99.3% | SK-MEL-2 melanoma 111%

O=C(CSc1nccc(=O)[nH]1)Nc1ccc(-c2nc3ccccc3[nH]2)cc1
inactive: K-562 leukemia 105% | MALME-3M melanoma 101% | MDA-MB-231 breast 102% | RXF 393 renal 128% | SF-268 CNS 115% | SF-295 CNS 115% | SF-539 CNS 98.9% | UACC-257 melanoma 108% | M14 melanoma 110% | HCT-15 colon 108% | HT29 colon 109% | SNB-75 CNS 122% | SNB-19 CNS 103% | U251 CNS 106% | PC-3 prostate 92.6% | SK-MEL-5 melanoma 99.7% | UACC-62 melanoma 99.7% | SK-MEL-28 melanoma 98.9% | SK-MEL-2 melanoma 107%

O=C(CCN1C(=O)/C(=C/c2ccccc2)SC1=S)N1CCOCC1
active: LOX IMVI melanoma 0.309%
inactive: K-562 leukemia 43.1% | MALME-3M melanoma 72.9% | MDA-MB-231 breast 75.9% | RXF 393 renal 77.1% | SF-268 CNS 97.7% | SF-295 CNS 98.1% | SF-539 CNS 91.8% | UACC-257 melanoma 91.4% | M14 melanoma 76.8% | HCT-15 colon 53.7% | HT29 colon 102% | SNB-75 CNS 92.1% | SNB-19 CNS 101% | U251 CNS 99.9% | PC-3 prostate 111% | SK-MEL-5 melanoma 99.5% | UACC-62 melanoma 78.8% | SK-MEL-28 melanoma 85.6% | SK-MEL-2 melanoma 112%

COc1cc2nc(-c3ccc(C)cc3)cc(OCCCNCC3CCCO3)c2cc1OC (configuration not stated)
active: LOX IMVI melanoma -32.2%
inactive: K-562 leukemia 43.6% | MALME-3M melanoma 50% | MDA-MB-231 breast 59.1% | RXF 393 renal 59.6% | SF-268 CNS 79.7% | SF-295 CNS 59.9% | SF-539 CNS 73.7% | UACC-257 melanoma 17.8% | M14 melanoma 14.3% | HCT-15 colon 38% | HT29 colon 21.3% | SNB-75 CNS 80.7% | SNB-19 CNS 92.1% | U251 CNS 66.7% | PC-3 prostate 66.3% | SK-MEL-5 melanoma 77.7% | UACC-62 melanoma 96.6% | SK-MEL-28 melanoma 68.1% | SK-MEL-2 melanoma 112%

N#Cc1c(-c2ccc(Cl)cc2)nc2c(-c3ccccc3)c(Nc3ccccc3)nn2c1N
inactive: K-562 leukemia 67.3% | MALME-3M melanoma 79.9% | MDA-MB-231 breast 26% | RXF 393 renal 78.8% | SF-268 CNS 82.4% | SF-295 CNS 46% | SF-539 CNS 80.6% | UACC-257 melanoma 105% | M14 melanoma 70.1% | HCT-15 colon 67.2% | HT29 colon 62.9% | SNB-19 CNS 72.8% | U251 CNS 19.8% | PC-3 prostate 62.2% | SK-MEL-5 melanoma 92.9% | UACC-62 melanoma 62.8% | SK-MEL-28 melanoma 82.5%
active: SNB-75 CNS 4.2%

CN(C)S(=O)(=O)c1oc(-c2ccccc2)nc1C#N
inactive: MDA-MB-231 breast 52.2% | RXF 393 renal 39% | SF-268 CNS 116% | SF-295 CNS 99.3% | SF-539 CNS 84.4% | UACC-257 melanoma 103% | M14 melanoma 27.5% | HT29 colon 35.1% | SNB-75 CNS 96.1% | SNB-19 CNS 96.1% | U251 CNS 88.8% | PC-3 prostate 88.7% | SK-MEL-5 melanoma 93.1% | UACC-62 melanoma 97.9% | SK-MEL-28 melanoma 87.8% | SK-MEL-2 melanoma 110%
active: K-562 leukemia 5.64% | MALME-3M melanoma -23.6% | HCT-15 colon -11.6% | LOX IMVI melanoma -80.7%
